TDP1 cell noCPT: qHTS for Inhibitors of human tyrosyl-DNA phosphodiesterase 1 (TDP1): qHTS in cells in absence of CPT; DT40 Tdp1-/- hTDP1 cells, no CPT, ATP luminescence, 48 h; Potency, µM (titrated, usually from 46.2 µM), inactives show top-dose activity change, negative = growth inhibition, actives largely listed as inhibitors; 420,000 tested, 15% active; AID 686978, 2013; also: % is scaled to controls: 0 for no effect and ±100 for the full control effect; nearly all actives have a fitted effect of over 55% in size
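Growth of hTDP1-complemented DT40 Tdp1-knockout cells is measured by ATP luminescence after at least 48 hr compound exposure at 37 °C, with DMSO substituting for the 20 nM CPT used in the parallel screen.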
HT1080 IDH1KD tx: toxicity to HT-1080 IDH1 knockdown cells (counter line) | Potency, µM (highest dose often 46.1 µM), for inactives: at the top dose activity, negative = toxicity, actives largely listed as cytotoxic | 360,000 tested, 2% active | HT-1080 IDH1 knockdown viability, ATP luminescence, 48 h;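 also: 0% = DMSO wells and -100% = cell-free medium wells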
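Using the IDH1-knockdown HT-1080 line run in the same batch and compound series as the NT line, viability after 48 h at 37 °C was determined by CellTiter-Glo luminescence and expressed as % activity.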
TGFb inhibitor: inhibitors of TGF-b signaling | HepG2 CAGA-GFP TGF-b/SMAD3 reporter, GFP fluorescence, 18 h; TGF-beta stimulated, 500 pg/mL final | Potency, µM (doses to about 46.1 µM), without a hit: at the top dose activity, negative = inhibition, hits mostly inhibitors | 410,000 tested, 1.2% active | AID 588855; also: % is scaled to controls: 0 for no effect and ±100 for the full control effect; nearly all actives have a fitted effect of over 65% in size
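Read-out: total well GFP (ex488/em500-530) summed from mean per-cell fluorescence. Cells: HEPG2 CAGA-GFP, 1% FBS DMEM, 18 h at 37 degrees C with 500 pg/mL final TGF-beta. Unstimulated wells served as the full-inhibition control; stimulated DMSO wells = 0%.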
HepG2 tox: kills HepG2 cells in TGF-b inhibitor counter-screen | HepG2 CAGA-GFP viability, ATP luminescence, 18 h | AID 588856 | Potency, µM (highest dose often 46.1 µM), without a hit: top-dose activity change, negative = cytotoxicity, most hits filed as cytotoxic | 410,000 tested, 0.76% active
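CellTiter-Glo luminescence gave cytotoxicity after 18 hours at 37 degrees C. The cells were HepG2 CAGA-GFP in 1% FBS DMEM, stimulated with 500 pg/mL TGF-beta after compound addition. %Activity was normalised to no-cell wells (complete cell-killing) and DMSO (no toxicity), and curves were fitted and classified.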
HT1080NT lethal: kills 2HG-producing HT-1080-NT fibrosarcoma cells; 360,000 tested, 1.6% active; HT-1080-NT fibrosarcoma viability, CellTiter-Glo ATP luminescence, 48 h; Potency, µM (top dose mostly 46.1 µM), inactives show at the top dose activity, negative = less viability, actives largely listed as cytotoxic;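 also: NT is the 2HG producing partner of a matched IDH1 knockdown line; 0% = DMSO-treated cells and -100% = media-only wells without cells; nearly all actives have a fitted effect of over 55% in size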
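Read-out is CellTiter-Glo luminescence after 10 minutes at room temperature, following 48 hours' compound treatment of HT-1080-NT cells (750 cells/well, RPMI, 5% FBS, 37 degrees C).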
DT40 TDP1 CPT: DT40-hTDP1 cell growth loss with CPT; chicken DT40 Tdp1-/-;hTDP1 cells + 20 nM CPT, ATP luminescence, 48 h; Potency, µM (doses to about 46.2 µM), for inactives: at the top dose activity change, negative = growth inhibition, usual class: inhibitors; 420,000 tested, 12% active; AID 686979; also: % is scaled to controls: 0 for no effect and ±100 for the full control effect; nearly all actives have a fitted effect of over 55% in size
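Cell growth measured by CellTiter-Glo luminescence after a minimum 48 h, 37 C compound exposure with 20 nM CPT in Tdp1-knockout DT40 cells stably expressing hTDP1, seeded 400/well; qHTS titration format.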
An asterisk follows results filed as active; ? = inconclusive; . = not tested or not shown; [ ] = remark or other dose. A selection: hits, their analogues and other compounds. The true share with any hit is near 17%. Calls follow the shape of the dose curve; as a rule, active = well fitted curve in the direction sought with a large enough effect; inconclusive = small, poorly fitted or top-dose-only effect, or another doubt; inactive = no such curve, though single readings can be large; an effect the other way counts as inactive or inconclusive. Potency is read from the fitted curve at half-maximal effect.

SMILES	TDP1 cell noCPT	HT1080 IDH1KD tx	TGFb inhibitor	HepG2 tox	HT1080NT lethal	DT40 TDP1 CPT
Cc1ccc2nc(SCC(=O)Nc3ccc(C)c([N+](=O)[O-])c3)[nH]c2c1	-8%	-1%	-24%	-13%	2%	?
CCOC(=O)c1cccc(NC(=O)c2cc3ccccc3o2)c1	?	2%	-14%	-50%	0%	8.2µM*
CC1(C)OC(=O)C2=C(C[C@@H](CCOCc3ccccc3)O[C@@H]2c2ccc(F)cc2)O1	?	-9%	.	.	-10%	?
CC1CCCCN1S(=O)(=O)c1cc2c3c(c1)CC(=O)N3CCC2 (stereo not drawn)	?	.	-15%	-9%	.	-18%
CN(Cc1ccccc1)c1ccc(C(CC(N)=O)NC(=O)c2ccccc2)cc1[N+](=O)[O-] (stereo not drawn)	16µM*	-4%	-16%	-13%	0%	23µM*
O=C(O)CSc1nc2ccc(C(=O)c3ccccc3)cc2[nH]1	-12%	16%	-14%	13%	17%	6%
CCN(CC)S(=O)(=O)c1cc(NC(=O)c2ccc(-n3cncn3)c([N+](=O)[O-])c2)ccc1C	23µM*	-19%	-42%	5%	-16%	?
O=[N+]([O-])c1ccc(NCCCc2ccccc2)cc1	18µM*	0%	?	-23%	-7%	?
COc1cc(OC)cc(C(=O)OCc2ccc([N+](=O)[O-])cc2)c1	?	0%	-3%	-2%	7%	1%
O=C(CCN1C(=O)C2CCCCC2C1=O)Nc1ccc(Br)cc1F (stereo not drawn)	-25%	-4%	4%	2%	1%	-19%
O=C(NCc1ccco1)c1ccc2sc([C@H]3C[C@H](O)[C@@H](CO)O3)nc2c1	-7%	0%	-3%	-21%	18%	?
CCCCN(CCCC)S(=O)(=O)c1ccc2oc(C(=O)NCc3ccc(C)cc3)c(C)c2c1	13µM*	.	-2%	-31%	.	8.2µM*
COc1ccc(CNC(=O)CN2N=C(c3ccc(Cl)cc3)CCC2=O)cc1	-35%	.	-24%	-21%	.	?
CC(C)c1ccc2occ(CC(=O)Nc3cccc(C(F)(F)F)c3)c2c1	29µM*	.	?	-74%	.	?
CCOc1ccc(C(=O)Nc2ccc(N3CCN(C(=O)c4ccco4)CC3)cc2)cc1Br	?	-6%	-5%	-27%	-6%	-23%
O=C(CSc1nc2ccccc2c(=O)[nH]1)c1ccc(O)cc1O	?	?	9%	-1%	-30%	13µM*
CCC(Sc1nnc2c3ccccc3n(C)c2n1)C(=O)Nc1nnc(C(C)C)s1 (stereo not drawn)	-30%	.	-27%	-2%	.	?
COc1ccc(-c2csc(NC(=S)NC(=O)/C=C/c3ccco3)n2)cc1OC	4.6µM*	18µM*	10%	-27%	12µM*	4.6µM*
NC1CCN(c2nc3c(cc2F)c(=O)c(C(=O)O)cn3-c2ccc(F)cc2F)C1 (stereo not drawn)	8.2µM*	-15%	-11%	5%	?	16µM*
O=c1c2c3c(sc2n(CCN2CCCC2)c(=O)n1Cc1ccco1)CCCCC3	12µM*	-3%	0%	-14%	2%	8.2µM*
O=c1cnc2cnc(N3CCOCC3)nc2n1C1CC1	2%	.	.	.	.	0%
